Here are results for three molecules from PubChem BioAssay (EPA / NIEHS).

The target in test [1] is rat Neurokinin-3 Receptor (NK3), Tacr3 (gene 24808) (UniProt P16177). Nature of the test: NVS_GPCR_rNK3: NovaScreen (NVS) G Protein-Coupled Receptor Assay for rat Neurokinin-3 Receptor (NK3) (AID 2283310). In short, it runs like this:
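Rat cortical membranes; radioligand binding with filtration and scintillation counting, 2 h after dosing. Primary screen in duplicate at 25 uM, then concentration-response up to 50 uM; loss of binding signal relative to DMSO.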

The target of test [2] is rat Vasopressin 1 Receptor (V1), Avpr1a (gene 25107) (UniProt P30560). As to the kind of experiment: NVS_GPCR_rV1: NovaScreen (NVS) G Protein-Coupled Receptor Assay for rat Vasopressin 1 Receptor (V1) (AID 2283316). In short, it runs like this:
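Radioligand binding on rat liver membranes, 1.5 h incubation, filter-based scintillation counting. Single 25 uM screen in duplicate; chemicals meeting threshold (e.g. 30% inhibition) run in concentration-response up to 50 uM.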

The target in test [3] is Voltage-dependent N-type calcium channel subunit alpha-1B (Rattus norvegicus) (UniProt Q02294). As to the kind of experiment: NVS_IC_rCaChN: NovaScreen (NVS) Ion Channel Assay for rat Calcium Channel, Type N (CaChN) (AID 2283317).

Results filed as inconclusive are left out. Activity calls are given as the source filed them. The calls were made as follows: active = hit-call score of the fitted dose curve at least 0.9, where 1 is the maximum; inconclusive = response in the unintended direction; inactive = score below 0.9.

Sequence of rat Vasopressin 1 Receptor (V1), Avpr1a (gene 25107) (P30560 whole entry, looked up): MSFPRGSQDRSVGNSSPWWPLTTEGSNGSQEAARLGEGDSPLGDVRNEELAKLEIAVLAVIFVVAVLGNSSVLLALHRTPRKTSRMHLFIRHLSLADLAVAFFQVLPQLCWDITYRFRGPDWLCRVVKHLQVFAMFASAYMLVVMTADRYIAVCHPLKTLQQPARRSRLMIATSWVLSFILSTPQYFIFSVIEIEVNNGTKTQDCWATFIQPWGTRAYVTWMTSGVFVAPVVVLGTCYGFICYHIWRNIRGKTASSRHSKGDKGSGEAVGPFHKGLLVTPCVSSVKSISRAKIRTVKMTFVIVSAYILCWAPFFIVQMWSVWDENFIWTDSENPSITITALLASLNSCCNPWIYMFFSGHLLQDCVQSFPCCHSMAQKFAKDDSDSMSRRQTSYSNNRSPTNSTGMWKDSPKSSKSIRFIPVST
Sequence of rat Neurokinin-3 Receptor (NK3), Tacr3 (gene 24808) (P16177 whole entry, looked up): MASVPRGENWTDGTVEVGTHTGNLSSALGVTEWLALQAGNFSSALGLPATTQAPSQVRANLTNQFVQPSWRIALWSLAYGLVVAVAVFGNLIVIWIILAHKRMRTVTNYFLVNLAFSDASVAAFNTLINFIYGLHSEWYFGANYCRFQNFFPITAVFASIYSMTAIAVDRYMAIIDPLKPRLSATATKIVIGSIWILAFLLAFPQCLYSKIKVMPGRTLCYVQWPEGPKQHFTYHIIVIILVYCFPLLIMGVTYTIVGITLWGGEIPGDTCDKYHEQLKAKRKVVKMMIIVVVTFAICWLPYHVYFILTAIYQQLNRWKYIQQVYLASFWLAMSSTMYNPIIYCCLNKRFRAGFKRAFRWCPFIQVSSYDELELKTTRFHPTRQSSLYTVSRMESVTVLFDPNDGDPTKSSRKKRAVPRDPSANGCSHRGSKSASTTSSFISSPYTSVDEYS

Take `CCCCC(C#N)(Cn1cncn1)c1ccc(Cl)cc1` (centres undefined): the outcome in test [1] was inactive. Moreover, the concentration at half-maximal activity (AC50) in test [2] was 1.98 µM (active). Take `COc1cc(OC)nc(NC(=O)NS(=O)(=O)c2ncccc2OCC(F)(F)F)n1`: the half-maximal activity concentration (AC50) in test [2] was 16.4 µM (active). In the case of `N#Cc1c[nH]cc1-c1cccc2c1OC(F)(F)O2`, the outcome in test [3] was inactive.
